# Bioassay records (PubChem BioAssay)
# A selection: hits, their analogues and other compounds. The true share with any hit is near 8.7%.
# Pf growth 96h: P. falciparum growth inhibition at 96 hours | P. falciparum luciferase reporter growth, 96 h | Potency, µM (titrated, usually from 28.7 µM), for the others: at the top dose activity change, negative = inhibition, usual class: inhibitors | actives 6.9% (n = 320,000) | AID 504834
#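 Two-generation exposure (96 h) targets delayed-death phenotype. Reporter parasites carrying integrated firefly luciferase, in red cells at 2% hematocrit and 0.05% parasitemia final, kept at 37 C, 5% CO2; luminescence loss indicates inhibition.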
# AMA1 RON2 block: AMA1-RON2 (P. falciparum) interaction inhibition; AlphaScreen AMA1-biotinylated RON2 peptide binding; Potency, µM (highest dose often 58.2 µM), inactives show at the top dose activity change, negative = inhibition, most hits filed as inhibitors; actives 0.2% (n = 360,000); AID 720542;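 also: 0% = vehicle wells and -100% = peptide control; nearly all actives have a fitted effect of over 45% in size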
#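 AMA1 (3D7) with his tag at 25 nM final met compounds first, then biotinylated RON2 peptide at 25 nM; detection used donor plus acceptor beads, 10 µg/mL apiece, read by AlphaScreen after 30 min at room temperature.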
# VACV mCherry inh: inhibitors of vaccinia virus infection (mCherry reporter signal); Vaccinia virus mCherry reporter infection, fluorescence; Potency, µM (doses to about 36.5 µM), for the others: top-dose activity change, negative = inhibition, usual class: inhibitors; actives 0.63% (n = 310,000); calls by dose curve; tested in A549 cells; also: nearly all actives have a fitted effect of over 35% in size
# Vaccinia Venus: inhibitors of vaccinia virus (Venus reporter) | AID 720580 | actives 0.46% (n = 330,000) | Vaccinia virus Venus reporter expression, fluorescence | Potency, µM (highest dose often 36.5 µM), for the others: at the top dose activity change, negative = inhibition, most hits filed as inhibitors; calls by dose curve; tested in A549 cells; also: nearly all actives have a fitted effect of over 30% in size
# Pf growth 48h: P. falciparum growth inhibition at 48 hours (one generation) | P. falciparum luciferase growth in erythrocytes, 48 h | Potency, µM (highest dose often 28.7 µM), without a hit: at the top dose activity change, negative = inhibition, usual class: inhibitors | actives 5.9% (n = 310,000) | AID 504832
#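 First compound was added to culture medium, then infected red cells at 0.1% parasitemia and 2% hematocrit (final). After incubation at 37 C under 5% CO2, luciferase detection reagent was dispensed and light output recorded.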
# Starred values were filed as active, the others as inactive; i = inactive; ? = inconclusive; . = not tested or not shown. Unless noted, calls follow the shape of the dose curve; as a rule, active = well fitted curve in the direction sought with a large enough effect; inconclusive = small, poorly fitted or top-dose-only effect, or another doubt; inactive = no such curve, though single readings can be large; an effect the other way counts as inactive or inconclusive. Unless noted, % is scaled to controls: 0 for no effect and ±100 for the full control effect; potency is read from the fitted curve at half-maximal effect.
SMILES,Pf growth 96h,AMA1 RON2 block,VACV mCherry inh,Vaccinia Venus,Pf growth 48h
Cc1ccc(C(NC(=O)Nc2ccccn2)C(Cl)(Cl)Cl)cc1F (stereo not drawn),13.1µM*,1.4%,-14.9%,0.9%,?
S=C(N/N=C/c1cccc2ccccc12)Nc1cccc(Cl)c1,2.94µM*,42.5%,-1.6%,4.1%,?
COc1ccc(OC)c(NC(=O)C2CCCN2C(=O)C2CCC(C)CC2)c1 (stereo not drawn),9.28µM*,-7.3%,-8.5%,-10.1%,.
COc1cc(/C=C2\CC/C(=C\c3cc(OC)c(OC)c(OC)c3)C2=O)cc(OC)c1OC,2.08µM*,-12.2%,-8.9%,-16.8%,2.62µM*
COC(=O)C1=C(C(=O)OC)[C@@H]2N(C)c3ccc(OC)cc3[C@@]23C[C@@H](C(=O)OC)N(S(=O)(=O)c2ccc([N+](=O)[O-])cc2)C3=N1,13.1µM*,-29.2%,?,?,7.38µM*
COc1cc2c(cc1OC)C1O[C@](CCCCN3C(=O)c4ccccc4C3=O)(C2)Oc2cc(C)n(Cc3ccccc3)c(=O)c21,2.39µM*,.,.,.,?
CCN(CCNC(=O)C1CCN(S(=O)(=O)c2cccc3cccnc23)CC1)c1ccccc1,-19.0%,-7.1%,i,-6.7%,6.57µM*
O=C(NCc1ccc(Cl)cc1)C1CCCN(c2nc3ccccc3n3cccc23)C1 (stereo not drawn),.,.,-10.0%,-2.9%,.
O=C1CCCc2sccc2N1,3.29µM*,-1.1%,?,1.8%,19.1%
CC(=O)Nc1cc(C(=O)N2CCSCC2)cc2ncn(CCc3ccccn3)c12,.,.,-14.3%,1.5%,.
Cc1ccc2c(cnn2C(=O)CCC(=O)NCc2cccc(Br)c2)c1,2.62µM*,-0.9%,-5.1%,-19.9%,18.1%
CC(=O)NCCC(=O)Nc1cc(S(=O)(=O)N2CCCCC2)ccc1N1CCCCC1,1.17µM*,-3.0%,.,.,1.17µM*
CC(C)CSc1oc(-c2ccco2)nc1S(=O)(=O)c1ccc(Br)cc1,.,.,-13.8%,-11.7%,.
COc1ccccc1CNC(=O)c1cnc(N(C)C)nc1,.,.,-14.2%,-8.8%,.
CN1C(=O)/C(=C/c2cccn2-c2ccc3ccccc3c2)C(=O)NC1=S,-9.5%,?,.,25.0%,-4.8%
Cc1cc(O)c(C(c2ccccc2Cl)N2CCN(c3ccccc3)CC2)c(=O)n1Cc1ccco1 (stereo not drawn),.,.,-15.4%,-17.3%,.
Cc1nc([N+](=O)[O-])cn1CC(O)c1ccccc1 (stereo not drawn),35.4%,-19.9%,-4.2%,15.5%,7.6%
C=CCC[C@H](Cc1ccc(F)cc1)C(=O)OC[C@H](Cc1c[nH]c2ccccc12)NC(=O)[C@@H](CC=C)CC(=O)N[C@@H](CO)Cc1ccccc1,.,9.0%,-29.7%,10µM*,.
COc1ccc(-c2sc3ccc(OC)cc3c2-c2ccc(OC)c(F)c2)cc1,-15.2%,-5.4%,i,-4.7%,?
COc1ccc(OC)c(/C=C2\SC(N3CCCC(C)C3)=NC2=O)c1 (stereo not drawn),3.8%,31.4%,?,?,?
CCN1C(=O)/C(=c2\o/c(=C3\C=Cc4ccccc4N3CC)c(=O)n2CC)SC1=S,23.5%,-11.8%,i,-14.7%,13.5%
COc1cc2c(cc1OC)-c1cc(OCc3ccccc3Cl)nc(=O)n1CC2,?,4.2%,.,.,.
CC(C)CCNC(=O)c1ccc2c(c1)NC(=O)C(C(C)C)N2 (stereo not drawn),.,.,2.5%,-4.1%,.
COc1cc(OC)cc(-c2c(C#Cc3ccsc3)c3cc(-c4cccc5[nH]ccc45)ccc3n2C)c1,3.29µM*,0.7%,-14.7%,-12.4%,11.7µM*
CCc1ccc(C(=O)CSc2nc(-c3ccccc3)nc3c2CCCC3)cc1,.,.,-2.6%,-6.3%,.
SMILES,Pf growth 96h,AMA1 RON2 block,VACV mCherry inh,Vaccinia Venus,Pf growth 48h
Cc1ccc(-c2nnc(SCC(=O)N3CCCC3)o2)cc1C,213.7%,4.9%,.,-60.2%,11.2%
O=C(Cc1cccc(F)c1)NO,.,.,-10.3%,-11.9%,.
CC(=O)OC[C@]12CCC(C)=C[C@H]1O[C@@H]1[C@H](O)[C@@H](OC(C)=O)[C@@]2(C)[C@]12CO2,?,37.1%,?,3.16µM*,0.0033µM*
CN(C)c1ccc(N=Cc2ccco2)cc1,?,-25.2%,i,-9.1%,0.828µM*
COc1ccc(S(=O)(=O)Nc2cc3[nH]c(=O)oc3cc2C)cc1,8.28µM*,-2.9%,.,.,16.7%
COC(=O)C1=C(C)NC(=O)NC1c1ccc2ccccc2c1 (stereo not drawn),10.4µM*,-14.8%,-13.4%,-10.8%,?
O=C(CN1C(=O)CSc2ccc(S(=O)(=O)N3CCCC3)cc21)NCc1ccc(Cl)cc1,.,.,-3.6%,-10.3%,.
